These results are taken from the supplement of paper PMC4894684.

Where a name gives a salt, the structure may show the parent alone. ± gives the standard deviation of the averaged measurements.

For the assay, the system named is Toxoplasma gondii RH (in HFF). In words: parasite growth relative to the screen mean (all compounds = 100%); higher = less inhibition of parasite growth. Conditions: 5 µM; 72 h; oxygen 21 %. The gist of the method:
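Values give growth relative to the screen mean. The screen mean (all compounds) is set at 100%, and two screens were averaged. Compounds at 5 µM final were placed on confluent human foreskin fibroblasts, which were infected within 2 h with RH β-Gal–GFP Toxoplasma (MOI 1:5) and kept 72 h at 21% O2 before a CPRG β-Gal readout against in-plate standard curves.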
In turn, `OCC1OC(n2cnc3c(NC4CCCC4)nc(Cl)nc32)C(O)C1O` (stereo not drawn) [2-Chloro-N6-cyclopentyladenosine] gave a parasite growth of 138 ± 11%. With `CNC(=C[N+](=O)[O-])NCCSCc1ccc(CN(C)C)o1` [Ranitidine hydrochloride], the parasite growth is 94.7 ± 18%. Take `N[C@@H](Cc1cc(-c2ccc(Cl)cc2Cl)cc(CP(=O)(O)O)c1O)C(=O)O`: the parasite growth stood at 127 ± 26%. Consider `Nc1nc2c(ccc3ccccc32)s1`, for which the parasite growth was 158 ± 11%.

For the compound `CN1CCC(=C2c3ccccc3C=Cc3ccccc32)CC1` [Cyproheptadine hydrochloride], the parasite growth amounted to 12.1 ± 16%. Then `CC1=Nc2ccc(Cl)cc2S(=O)(=O)N1` [Diazoxide], with 77.6 ± 16%; and `C[C@@]1(O)[C@H](O)[C@@H](CO)O[C@H]1n1cnc2c(NC3CCCC3)nc(Cl)nc21`, with 85.3 ± 39%.

In turn, `Nc1c2c(nc3ccccc13)CCCC2` [Tacrine hydrochloride] yielded a parasite growth of 130 ± 27%. The same measure for `O=C1C(Cl)=C(NCCN2CCOCC2)C(=O)c2ncccc21`: 25.7 ± 24%; for `FC(F)(F)c1cccc(-c2noc(-c3cc(-c4ccccc4)c(C(F)(F)F)s3)n2)c1`: 109 ± 44%.

Take `Cc1c(C(=O)N(C)C2CCCCC2)sc2nc3ccc(N)cc3n12`: the parasite growth came to 185 ± 31%.

The compound `CCCc1c(OCCCOc2ccc(OCC(=O)O)cc2)ccc(C(C)=O)c1O` returned a parasite growth of 135 ± 1.4%.

Regarding `Cn1ccc2cc(NC(=O)Nc3cccnc3)ccc21`, the parasite growth amounted to 129 ± 6.5%. Then `CC1=C(/C=C/C(C)=C/C=C/C(C)=C/C(=O)O)C(C)(C)CCC1` [Retinoic acid], with 85 ± 12%; and `CCN1CCC[C@H]1CNC(=O)c1c(O)c(Cl)cc(Cl)c1OC` [Raclopride], with 138 ± 25%. Compound `CN1CCN(C(=O)c2nc3ccc(Cl)cc3[nH]2)CC1` yielded a parasite growth of 133 ± 14%. The compound `CCC(=O)NC1CCc2cccc(OC)c2C1` (stereo not drawn) registered a parasite growth of 84.3 ± 9.1%.

In turn, `CCCCCCCCc1ccc(-c2ccc(C(=O)O)cc2)cc1` yielded a parasite growth of 111 ± 17%. With `CC(C)(CO)Cc1cc(C(C)(C)C)c(O)c(C(C)(C)C)c1`, the parasite growth was determined as 192 ± 11%. Then `CC(C)Oc1ccc2c(=O)c3cc(C(=O)O)ccc3oc2c1`, with 81.9 ± 15%.

Compound `Cc1cc(C(C)(C)C)c(O)c(C)c1CC1=NCCN1` [Oxymetazoline hydrochloride] displayed a parasite growth of 196 ± 16%.

`N[C@H](C(=O)O)c1ccc(O)c(C(=O)O)c1` [(S)-3-Carboxy-4-hydroxyphenylglycine] had a parasite growth of 153 ± 9.2%.

As for `CC(C)(C(=O)O)c1ccc(C(O)CCCN2CCC(C(O)(c3ccccc3)c3ccccc3)CC2)cc1` (stereo not drawn) [Fexofenadine hydrochloride], the parasite growth was determined as 122 ± 26%. The same measure for `O=C(Nc1ccncc1)c1cc([N+](=O)[O-])ccc1Cl`: less than 0%; for `CC1c2ccccc2CN1CC1=NCCN1` (stereo not drawn): 131 ± 4.2%; for `Cc1nc2sccn2c(=O)c1CCN1CCC(=C(c2ccc(F)cc2)c2ccc(F)cc2)CC1` [Ritanserin]: 123 ± 15%.

On to `CN(C)c1ccc(/C=C2/C(=O)Nc3ccccc32)cc1`, for which the parasite growth is 124 ± 26%.

As to `CC(/C=C/c1cccc(Oc2ccc(F)cc2)c1)N(O)C(N)=O` (stereo not drawn), the parasite growth amounted to 184 ± 12%. Then `CN(Cc1cnc2nc(N)nc(N)c2n1)c1ccc(C(=O)N[C@@H](CCC(=O)O)C(=O)O)cc1` [Methotrexate], with 161 ± 27%. In turn, `Nc1[nH]nc2nc3ccccc3nc12` registered a parasite growth of 142.8 ± 0.82%. For the compound `O=C(O)C1CCCN(CCC=C(c2ccccc2)c2ccccc2)C1` (stereo not drawn), the parasite growth was found to be 122 ± 26%. `O=C(O)c1cc(=O)c2ccccc2[nH]1` [Kynurenic acid] returned a parasite growth of 123 ± 18%. The same measure for `c1ccc(N2CCN(CCCOc3ccc4c(c3)OCO4)CC2)cc1` [BP 554 maleate]: 127 ± 0.98%. As to `Cc1cc(I)ccc1Nc1c(C(=O)NOCC2CC2)cc(F)c(F)c1F`, the parasite growth amounted to 107 ± 21%.

Turning to `CC(CCc1ccc(O)cc1)NCCc1ccc(O)c(O)c1` (stereo not drawn) [Dobutamine hydrochloride], the parasite growth turned out to be 176 ± 7.3%. As for `O=c1cc(N2CCOCC2)oc2c(-c3ccccc3)cccc12`, the parasite growth amounted to 129 ± 26%. `CN1[C@@H]2CC[C@H]1C[C@@H](OC(=O)c1c[nH]c3ccccc13)C2` [Tropisetron hydrochloride] returned a parasite growth of 106 ± 3.1%. Then `Oc1cc2c(cc1O)C(c1ccccc1)CNCC2` (stereo not drawn), with 162 ± 47%.
